This passage reports growth results from PubChem BioAssay (NCI).

About 83,000 compounds went through this panel and 20% of them were active in at least one assay; those are over-represented in the sample as a whole.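 Cells were grown in 96-well plates and exposed to the test compound at a single concentration for 48 hours; results are reported as percent growth, with values below 10 considered active.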 Unmarked numbers belong to inactive results. Calls of active or inactive are those of the source.

Among the test systems are HCT-15 colon; HT29 colon; SNB-75 CNS; SNB-19 CNS; U251 CNS; PC-3 prostate; SK-MEL-5 melanoma; UACC-62 melanoma; LOX IMVI melanoma; SK-MEL-28 melanoma; SK-MEL-2 melanoma; EKVX NSCLC; SN12C renal; UO-31 renal; TK-10 renal; ACHN renal; CAKI-1 renal; A498 renal; CCRF-CEM leukemia; MOLT-4 leukemia.
Holding throughout (assay): NCI-60 one-dose screen, 48 h (100 = growth as untreated, 0 = no growth, -100 = all killed)
Common to all, as to conditions: 10 µM unless noted

With `O=C(N/N=C/c1ccccc1Cl)c1ccccc1Nc1ccnc(C(F)(F)F)c1`, the growth in the experiment with HCT-15 colon is 10.4%; in the experiment on HT29 colon, 3.22% (active); in the experiment on SNB-75 CNS, -14.5% (active); in the experiment on SNB-19 CNS, 17.1%; in the experiment with U251 CNS, 3.95% (active); in the experiment with PC-3 prostate it was 2.99% (active). The growth was -50.7% (active) in the experiment on SK-MEL-5 melanoma; -32.7% (active) with UACC-62 melanoma; 4.1% (active) with LOX IMVI melanoma; 25.7% with SK-MEL-28 melanoma; -24% (active) with SK-MEL-2 melanoma; 11.7% with EKVX NSCLC. Moreover, the growth is 9.09% (active) in the experiment with SN12C renal; 1.62% (active) in the experiment with UO-31 renal; 16.1% in the experiment with TK-10 renal; 1.95% (active) in the experiment on ACHN renal; 1.49% (active) in the experiment on CAKI-1 renal; -25% (active) with A498 renal. Besides, the growth in the experiment with CCRF-CEM leukemia was 11.2%; in the experiment with MOLT-4 leukemia, 2.63% (active).

For `COc1cccc(-c2nn(-c3ccccc3)cc2-c2ccnc(-c3cccnc3)c2)c1`, the growth in the experiment on HCT-15 colon is 89.6%; in the experiment with HT29 colon it was 96.7%; in the experiment on SNB-75 CNS, 93%; with SNB-19 CNS, 97.6%; in the experiment on U251 CNS, 104%; with PC-3 prostate, 70.6%. In addition, the growth with SK-MEL-5 melanoma was 81.2%; in the experiment on UACC-62 melanoma, 86.6%; with LOX IMVI melanoma it was 87.4%; in the experiment with SK-MEL-28 melanoma, 100%; with SK-MEL-2 melanoma it was 87.4%; in the experiment on EKVX NSCLC, 93.3%. Besides, the growth with SN12C renal is 101%; in the experiment with UO-31 renal, 62.1%; in the experiment on TK-10 renal, 104%; with ACHN renal, 92.6%; in the experiment on CAKI-1 renal, 102%; in the experiment on A498 renal it was 98.6%. Moreover, the growth is 99% in the experiment on CCRF-CEM leukemia and 88.1% in the experiment with MOLT-4 leukemia.

Regarding `CNC(=O)c1cc(Oc2ccc3nc(NC(=O)Nc4ccc(F)cc4F)sc3c2)ccn1`, the growth with HCT-15 colon was 84%; with HT29 colon, 58.8%; in the experiment with SNB-75 CNS it was 19.2%; in the experiment on SNB-19 CNS, 71.1%; in the experiment with U251 CNS, 37%; in the experiment on PC-3 prostate, 65.9%. Also, the growth is 39% in the experiment with SK-MEL-5 melanoma; 65.1% in the experiment on UACC-62 melanoma; 52.1% with LOX IMVI melanoma; 52.1% in the experiment with SK-MEL-28 melanoma; 74.7% with SK-MEL-2 melanoma; 89.8% in the experiment with EKVX NSCLC. In addition, the growth in the experiment on SN12C renal was 69.2%; in the experiment with UO-31 renal, 91.4%; in the experiment on TK-10 renal it was 93.5%; in the experiment with ACHN renal, 60.6%; with CAKI-1 renal it was 88.4%; in the experiment on A498 renal, 10.9%. In addition, the growth was 89.7% in the experiment with CCRF-CEM leukemia and 82.4% in the experiment with MOLT-4 leukemia.

For `CC(C)(C)[C@H](OCc1cn([C@H]2C[C@@H](O)[C@@H](CO)O2)c(=O)[nH]c1=O)c1ccc(C#Cc2ccccc2)cc1[N+](=O)[O-]`, the growth is 69.8% with HCT-15 colon; 62.3% with HT29 colon; 67% in the experiment with SNB-75 CNS; 82.4% in the experiment with SNB-19 CNS; 68.9% with U251 CNS; 19.3% in the experiment on PC-3 prostate. For the same compound, the growth in the experiment on SK-MEL-5 melanoma was 75.4%; with UACC-62 melanoma, 66.9%; in the experiment on LOX IMVI melanoma, 84.7%; with SK-MEL-28 melanoma, 101%; with SK-MEL-2 melanoma it was 81.3%; in the experiment with EKVX NSCLC, 67.4%. Moreover, the growth in the experiment on SN12C renal is 88.5%; with UO-31 renal, 72%; in the experiment on TK-10 renal, 61.7%; in the experiment on ACHN renal, 77.4%; with CAKI-1 renal it was 79.3%; with A498 renal, 95%. In addition, the growth in the experiment on CCRF-CEM leukemia was 72.2%; in the experiment on MOLT-4 leukemia, 57.6%.

With `COc1ccc(S(=O)(=O)NC2c3ccccc3CC2O)cc1OC` (stereo not given), the growth was 102% in the experiment with HCT-15 colon; 107% in the experiment with HT29 colon; 80.1% with SNB-75 CNS; 98.6% with SNB-19 CNS; 102% in the experiment on U251 CNS; 97.8% with PC-3 prostate. Also, the growth is 103% in the experiment on SK-MEL-5 melanoma; 96.2% in the experiment on UACC-62 melanoma; 102% with LOX IMVI melanoma; 114% in the experiment on SK-MEL-28 melanoma; 104% in the experiment with SK-MEL-2 melanoma; 103% with EKVX NSCLC. In addition, the growth was 96.1% with SN12C renal; 78.8% in the experiment with UO-31 renal; 112% with TK-10 renal; 105% in the experiment on ACHN renal; 102% with CAKI-1 renal; 92.7% with A498 renal. Also, the growth with CCRF-CEM leukemia is 101%; with MOLT-4 leukemia, 103%.

Turning to `CN(C)CCOc1ccc(/C(=C(/CCCCCCCCCC[P+](c2ccccc2)(c2ccccc2)c2ccccc2)c2ccccc2)c2ccccc2)cc1`, the growth in the experiment with HCT-15 colon was -88.7% (active); with HT29 colon it was -68.5% (active); in the experiment on SNB-75 CNS, -88.7% (active); in the experiment with SNB-19 CNS, -92.1% (active); with U251 CNS, -75% (active); in the experiment with PC-3 prostate, -86% (active). Also, the growth in the experiment with SK-MEL-5 melanoma was -97.1% (active); with UACC-62 melanoma, -82.7% (active); in the experiment with LOX IMVI melanoma it was -89.9% (active); with SK-MEL-28 melanoma, -94.1% (active); in the experiment on SK-MEL-2 melanoma, -75.9% (active); in the experiment with EKVX NSCLC, -86.1% (active). Moreover, the growth in the experiment on SN12C renal was -86.2% (active); with UO-31 renal, -90.3% (active); with TK-10 renal, -82.7% (active); in the experiment on ACHN renal, -95.8% (active); in the experiment with CAKI-1 renal it was -93.2% (active); with A498 renal, -92.9% (active). Besides, the figures for the growth in the experiment on CCRF-CEM leukemia and in the experiment with MOLT-4 leukemia were -56% (active) and -60% (active), respectively.

Regarding `Cc1cc([N+](=O)[O-])ccc1NC(=O)c1ccc2c(c1)nc(-c1ccccc1)n2C1CCCCC1`, the growth in the experiment with HCT-15 colon was 51.9%; in the experiment on HT29 colon, 44.5%; in the experiment with SNB-75 CNS, 80.9%; in the experiment on SNB-19 CNS it was 119%; in the experiment with U251 CNS, 91.4%; in the experiment on PC-3 prostate, 77.4%. For the same compound, the growth in the experiment on SK-MEL-5 melanoma is 62.3%; in the experiment with UACC-62 melanoma, 95%; in the experiment with LOX IMVI melanoma, 64%; in the experiment with SK-MEL-28 melanoma it was 117%; in the experiment with SK-MEL-2 melanoma, 87.4%; in the experiment on EKVX NSCLC, 73%. Further, the growth is 98.6% in the experiment with SN12C renal; 62.4% in the experiment with UO-31 renal; 84.3% in the experiment on TK-10 renal; 89.6% in the experiment with ACHN renal; 70.3% with CAKI-1 renal; 122% in the experiment with A498 renal. In addition, the results for the growth in the experiment with CCRF-CEM leukemia and with MOLT-4 leukemia were 68.5% and 52%, respectively.

Regarding `CC1OC(C(=O)N2CCN(CCO)CC2)CC1COC1CCCCC1` (stereo not given), the growth in the experiment on HCT-15 colon is 102% [50 µM]; in the experiment with HT29 colon, 106% [50 µM]; with SNB-75 CNS, 88.3% [50 µM]; with SNB-19 CNS, 93.9% [50 µM]; with U251 CNS, 99.4% [50 µM]; in the experiment on PC-3 prostate, 92.3% [50 µM]. For the same compound, the growth in the experiment on SK-MEL-5 melanoma was 95.8% [50 µM]; in the experiment with UACC-62 melanoma it was 87.7% [50 µM]; in the experiment with LOX IMVI melanoma, 96.4% [50 µM]; in the experiment on SK-MEL-28 melanoma it was 106% [50 µM]; in the experiment with SK-MEL-2 melanoma it was 107% [50 µM]; in the experiment with EKVX NSCLC it was 99.8% [50 µM]. In addition, the growth was 92.1% [50 µM] with SN12C renal; 70.4% [50 µM] in the experiment with UO-31 renal; 129% [50 µM] in the experiment on TK-10 renal; 94.3% [50 µM] with ACHN renal; 85.3% [50 µM] with CAKI-1 renal; 126% [50 µM] with A498 renal. Also, the growth was 106% [50 µM] in the experiment on CCRF-CEM leukemia and 97.1% [50 µM] in the experiment with MOLT-4 leukemia.
